# Experimental data taken from PubChem BioAssay AID2061317 (National Center for Advancing Translational Sciences (NCATS), 2025).
# Inconclusive results are not listed. The source made the active and inactive calls. Calls come from the whole dose curve; as a rule, active = well fitted inhibition curve with a large enough effect; inconclusive = small, poorly fitted or top-dose-only effect; inactive = flat fitted curve, though single readings scatter. Non-standard residues stand in square brackets, D forms with d. Residues, ends and D or L forms follow the SMILES beside them. Dolaproine = CO[C@@H]([C@@H]1CCCN1)[C@@H](C)C(=O)O; Dil = CC[C@H](C)[C@H](NC)[C@@H](CC(=O)O)OC; NMeV = CN[C@H](C(=O)O)C(C)C
# Experiment: Identification of antibody-drug conjugate (ADC) payloads which are substrates of ATP-binding cassette drug efflux transporters: ABCB1-HEK293-MDR-19 cell line with tariquidar
# Conditions: HEK293 ABCB1 (MDR-19) + tariquidar, CellTiter-Glo viability, 48 h
# Excerpt: Antibody-drug conjugates (ADCs) feature an antibody recognizing a specific protein joined to a potent toxic payload. Numerous antibody-drug conjugates have received FDA approval; however, clinical resistance arises. Resistance mechanisms include decreased expression or mutation of the antibody target, impaired payload release, or increased expression of ATP-binding cassette (ABC) efflux transporters associated with multidrug resistance. We therefore sought to characterize the interaction of ABC multidrug transporters with ADC payloads. We performed a high-throughput screen with 27 common ADC payloads using cells lines expressing ABC transporters P-glycoprotein (P-gp, encoded by ABCB1) or ABCG2 (encoded by ABCG2). Confirmatory assays were also performed using cells transfected to express P-gp, ABCG2, or MRP1 (encoded by ABCC1). Several commonly used ADC payloads were substrates of P-gp, including calicheamicin gamma1, monomethyl auristatin E, DM1, and DM4. All the pyrrolobenzodiazepines tested - SJG136, SGD-1882, SG2057, and SG3199 - were substrates of P-gp, ABCG2, and MRP1. […] These findings highlight the risk of transporter-mediated resistance with certain ADC payloads and underscore the importance of selecting payloads that evade ABC transporter recognition in future ADC development.
# HEK-293 cells were transfected with empty vector (pcDNA) or vector containing the human ABCB1 (MDR-19), ABCG2 (R-5), or ABCC1 gene (MRP1) and were maintained in EMEM with 2 mg/mL G418 added to maintain transporter expression. The HeLa derivative KB-3-1 and the P-gp overexpressing KB-8-5-11 subline were maintained in DMEM; KB-8-5-11 additionally received 100 ng/mL colchicine. H460 parental cells were obtained from the Division of Cancer Treatment and Diagnosis Tumor Repository, National Cancer Institute at Frederick, MD and were cultured in RPMI. The ABCG2 expressing subline H460 MX20 was generated by selecting H460 cells in 20 nM mitoxantrone. Media in all cases was supplemented with 10% FBS and 1% penicillin-streptomycin. We explored 27 common ADC payloads, in two orthogonal, paired cell line sets-a drug selected and transfected set for each transporter--to identify substrates of the ABC transporters P-gp and ABCG2. Compounds were sourced from Levena Biopharma (San Diego, CA), Selleck Chem (Houston, TX), ChemieTek (Indianapolis, IN), or Microsource Discovery Systems (Gaylordsville, CT). Screening was performed as previously described. Briefly, cells were plated at a density of 500 cells/well in 1536 well plates with compounds added using a 1536-head pin tool (Kalypsys, San Diego CA). Cells were incubated with cytotoxic drugs and processed with CellTiter Glo reagent (Promega, Madison, WI) to determine viability after 48 hours. P-gp substrates were identified by comparing compound activity between paired sets of low-expressing (sensitive) and over-expressing (resistant) cell lines.
row,SMILES,Potency
1,COc1cc2cc(c1Cl)N(C)C(=O)C[C@H](O)[C@]1(C)O[C@H]1[C@H](C)C1C[C@@](O)(NC(=O)O1)[C@H](OC)/C=C/C=C(\C)C2,2650 nM (active)
2,CCN(C(C)=O)[C@H]1CO[C@@H](O[C@H]2[C@H](O[C@H]3C#C/C=C\C#C[C@]4(O)CC(=O)C(NC(=O)OC)=C3/C4=C\CSSSC)O[C@H](C)[C@@H](NO[C@H]3C[C@H](O)[C@H](SC(=O)c4c(C)c(I)c(O[C@@H]5O[C@@H](C)[C@H](O)[C@@H](OC)[C@H]5O)c(OC)c4OC)[C@@H](C)O3)[C@@H]2O)C[C@@H]1OC,1.2 nM (active)
3,CC(C)(C)OC(=O)Nc1ccc2[nH]c(C(=O)N3C[C@@H](CCl)c4c3cc(O)c3ccccc43)cc2c1,11.8 nM (active)
4,COc1cccc2c1C(=O)c1c(O)c3c(c(O)c1C2=O)C[C@@](O)(C(=O)CO)C[C@@H]3O[C@H]1C[C@H]2[C@H](O[C@@H]3[C@@H](OC)OCCN32)[C@H](C)O1,0.0265 nM (active)
5,COC(=O)c1cc2c3c(cc(O)c2[nH]1)N(C(=O)c1cc2cc(OC)c(OC)c(OC)c2[nH]1)CC3CCl (stereo unspecified),0.7 nM (active)
6,Cc1nc(Nc2ncc(C(=O)Nc3c(C)cccc3Cl)s2)cc(N2CCN(CCO)CC2)n1,13300 nM (active)
7,COc1cccc2c1C(=O)c1c(O)c3c(c(O)c1C2=O)C[C@@](O)(C(=O)CO)C[C@@H]3O[C@H]1C[C@H](N)[C@H](O)[C@H](C)O1,33.4 nM (active)
8,CN(C)CCOc1ccc2[nH]c(C(=O)N3C[C@@H](CCl)c4c3cc(O)c3ccccc43)cc2c1,0.5 nM (active)
9,CCN[C@H]1CO[C@@H](O[C@H]2[C@H](O[C@H]3C#C/C=C\C#C[C@]4(O)CC(=O)C(NC(=O)OC)=C3/C4=C\CSSSC)O[C@H](C)[C@@H](NO[C@H]3C[C@H](O)[C@H](SC(=O)c4c(C)c(I)c(O[C@@H]5O[C@@H](C)[C@H](O)[C@@H](OC)[C@H]5O)c(OC)c4OC)[C@@H](C)O3)[C@@H]2O)C[C@@H]1OC,0.1 nM (active)
10,CCc1c2c(nc3ccc(O)cc13)-c1cc3c(c(=O)n1C2)COC(=O)[C@]3(O)CC,4.2 nM (active)
11,CC[C@H](C)[C@@H]([C@@H](CC(=O)N1CCC[C@H]1[C@H](OC)[C@@H](C)C(=O)N[C@@H](Cc1ccccc1)C(=O)O)OC)N(C)C(=O)[C@@H](NC(=O)[C@@H](NC)C(C)C)C(C)C (H-[NMeV]V[Dil][Dolaproine]F-OH),529 nM (active)
